Screens from PubChem.
SARS PLpro yeast: blocks SARS-CoV papain-like protease in a yeast assay | S. cerevisiae expressing SARS-CoV PLpro, growth rescue | Potency, µM (series often up to 32.9 µM), for inactives: top-dose activity, positive = growth rescue, hits mostly activators | 330,000 tested, 0.19% active | AID 485353; further: potency means the concentration at half of the fitted maximal effect; 0% is about no effect; nearly all actives have a fitted effect of over 55% in size
Pf growth 96h: P. falciparum growth inhibition at 96 hour, primary screen for plastid delayed-death inhibitors. P. falciparum luciferase reporter growth, 96 h. Potency, µM (doses to about 28.7 µM), for the others: at the highest dose activity change, negative = inhibition, most hits filed as inhibitors. 320,000 tested, 6.9% active; active means well fitted inhibition curve with a large enough effect; inconclusive means small, poorly fitted or top-dose-only effect, or another doubt; inactive means no such curve, though single readings can be large or run the other way; further: potency means the concentration at half of the fitted maximal effect; on the % scale 0 is the no-effect control and ±100 the full control effect
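Infected RBCs, 2% Hct / 0.05% parasitemia final; luciferase-reporter P. falciparum; cpd 96 h, 37 C, 5% CO2; luciferase detection reagent; luminescence.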
NS1 function inh: blocks influenza NS1 protein function; Potency, µM (titrated, usually from 46.1 µM), inactives show top-dose activity, positive = more growth; 270,000 tested, 0.4% active; AID 2326; further: potency means the concentration at half of the fitted maximal effect; actives are rising curves; nearly all actives have a fitted effect of over 50% in size
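S. cerevisiae expressing influenza A NS1, grown in glucose, washed, then diluted 1:100 into pH 6.0 -URA galactose medium with 23 nl compound. Growth recovery read as OD600; NS1-free strain serves as control.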
Shiga inhibitor: blocks Shiga toxin action in Vero cells; 290,000 tested, 9.2% active; Vero cells, Shiga toxin protein synthesis inhibition reporter; inhibition, % at 38.7 µM; in the data active means inhibition mostly above about 28%, no sharp cut-off; inactive means mostly below about 43%; further: 0% is about no effect
Pf growth 48h: inhibits P. falciparum growth in the first generation, 48 h | Potency, µM (doses to about 28.7 µM), inactives show at the highest dose activity change, negative = inhibition, hits mostly inhibitors | 310,000 tested, 5.9% active | P. falciparum luciferase growth in erythrocytes, 48 h; active means well fitted inhibition curve with a large enough effect; inconclusive means small, poorly fitted or top-dose-only effect, or another doubt; inactive means no such curve, though single readings can be large or run the other way; further: potency means the concentration at half of the fitted maximal effect; on the % scale 0 is the no-effect control and ±100 the full control effect
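First compound was added to culture medium, then infected red cells at 0.1% parasitemia and 2% hematocrit (final). After incubation at 37 C under 5% CO2, luciferase detection reagent was dispensed and light output recorded.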
CHX counter: counter-screen hit for Shiga toxin inhibitors, cycloheximide; cell reporter, cycloheximide protein synthesis inhibition counterscreen; max response, %; 300,000 tested, 12% active; in the data active means max response mostly above about 13%, no sharp cut-off; inactive means mostly below about 14%; further: read at 38.3 µM for the half of the compounds with a filed dose; 0% is about no effect
Flu NS1 inh: influenza NS1 function inhibition validation. shares compounds with NS1 function inh. influenza NS1 function cell assay, 15-point titration. activity change, negative = inhibition, % at 32.9 µM. 1,400 tested, under 10 active. AID 492980; further: 0% is about no effect
Flu PR8 replic: influenza NS1 inhibitors: inhibition of influenza A/PR/8/34 replication; MDCK infected influenza A/PR/8/34, virus titer TCID50; stronger effect = lower value; virus titer (log TCID50), log10 TCID50 at 5 µM; shares compounds with NS1 function inh; 95 tested, 30% active; call rule not given here
The depositor's hits bear a star; ? = inconclusive; nt = no result given; [ ] = another dose, or the depositor's remark. A selection: hits, their analogues and other compounds. The true share with any hit is near 21%. Unless noted, the call rests on the fitted dose curve.

SMILES	SARS PLpro yeast	Pf growth 96h	NS1 function inh	Shiga inhibitor	Pf growth 48h	CHX counter	Flu NS1 inh	others
O=[N+]([O-])c1ccc(N/N=C/c2cn(-c3ccccc3)nc2-c2ccccc2)cc1	4%	4.7µM*	?	31*	13µM*	10	1
COc1ccc(S(=O)(=O)N2CCOC23CCN(S(=O)(=O)c2c(C)cc(C)cc2C)CC3)cc1	1%	?	nt	nt	?	nt	nt
COc1ccccc1C(=O)NNC(=S)NC(=O)c1sc2ccccc2c1Cl	11%	?	?	-8	12%	-2	?
Cc1noc(C)c1COc1ccccc1C(=O)N(C)CC(=O)Nc1ccc(F)cc1	-5%	2%	nt	nt	-3%	nt	nt
Cn1nnnc1SCc1csc(C2C(C#N)=C(N)OC3=C2C(=O)CCC3)c1 (stereo not drawn)	1%	?	nt	-9	-11%	-8	nt
CSc1cc(-c2ccc(Cl)cc2)c(C(=O)NN)s1	5%	12µM*	?	17	?	2	-20
CCOc1cc(C(=O)N(CC)CC(=O)Nc2c(F)cccc2F)ccc1OCC(=O)N1CCCCC1	-1%	?	nt	nt	?	nt	nt
COc1ccc(Nc2nnc(SCC(=O)c3cc(C)n(CC4CCCO4)c3C)s2)cc1 (stereo not drawn)	-1%	nt	?	112*	5.9µM*	43*	3
Cc1ccccc1NC(=O)Nc1cccs1	6%	?	26%	12	-12%	12	nt
Cn1c(=O)c2c(nc(NCc3ccco3)n2C)n(C)c1=O	-2%	nt	-9%	-22	8%	-1	nt
CCN(CC)c1ccc(/C=N/N2CCN(c3ccccc3OC)CC2)cc1	-3%	39%	21%	25	13%	3	nt
COc1cccc(C2=NOC(C(=O)Nc3cccc(C(C)=O)c3)C2)c1 (stereo not drawn)	-11%	7%	2.8µM*	-8	-6%	4	0
O=C(NCCCO)C(=O)NCC(c1ccc2c(c1)OCO2)N1CCN(c2ccc(F)cc2)CC1 (stereo not drawn)	8%	-1%	2.2µM*	-14	?	3	-21
Cc1ccc(NC(=O)CO/N=C(\N)c2ccccc2)cc1C	-29%	nt	nt	nt	nt	nt	nt
O=C(O)CC1=C(O)C(=O)N(c2ccccc2)C1c1ccc(Br)cc1 (stereo not drawn)	6%	0%	7.9µM*	18	?	-2	26
CC(C)(C)C1CCc2onc(C(=O)Nc3ccc(F)cc3F)c2C1 (stereo not drawn)	2%	-16%	?	6	4%	-3	?
Cc1ccccc1NC(=O)C1CCCN(S(=O)(=O)c2cnc[nH]2)C1 (stereo not drawn)	0%	64%	14µM*	-5	1%	-1	3
Cc1ccc(S(=O)(=O)Nc2ccccc2-c2ccccc2NS(=O)(=O)c2ccc(C)cc2)cc1	-14%	40%	10µM*	15	?	4	-35	Flu PR8 replic=8.5
CC(c1ccccc1)n1c(Cn2ncc3ccccc3c2=O)n[nH]c1=S (stereo not drawn)	1%	46%	nt	-3	-16%	0	nt
Cc1ccc(S(=O)(=O)N(Cc2ccccc2)c2ccccc2C(=O)Nc2ccccc2C(=O)NCc2ccco2)cc1	17%	?	7.9µM*	55*	10µM*	31*	-20
Cc1c(C(c2ccc(O)cc2)c2c(O)c3ccccc3oc2=O)c(=O)n(-c2ccccc2)n1C (stereo not drawn)	25%	33%	?	15	9%	-4	nt
CC(OC(=O)CCCCCN=C1NS(=O)(=O)c2ccccc21)C(=O)Nc1cc(Cl)cc(Cl)c1 (stereo not drawn)	11%	29%	13µM*	-9	26%	-3	6
CCCCc1n[nH]c2c1/C(=N/O)CC(c1ccccc1)C2 (stereo not drawn)	5%	-11%	?	66	-11%	27*	8
Nc1cc(=O)[nH]c(SCC(=O)Nc2ccc(Cl)c(Cl)c2)n1	2%	nt	2.5µM*	3	17%	-1	25
Cc1cc2cc(CN(Cc3ccc4c(c3)OCO4)C(=O)c3ccco3)c(=O)[nH]c2cc1C	?	?	?	-3	?	-2	11
SMILES	SARS PLpro yeast	Pf growth 96h	NS1 function inh	Shiga inhibitor	Pf growth 48h	CHX counter	Flu NS1 inh	others
Cn1c(=O)cc(OCC(=O)NCCCN2CCN(Cc3ccccc3)CC2)c2ccccc21	3%	?	11µM*	12	?	7	-8
c1ccc(CCNC2=NCCCS2)cc1	-5%	?	?	0	?	4	-9
O=C(NC1CCCCC1)C(c1ccc(Cl)cc1)N1CCC2(CC1)OCCO2 (stereo not drawn)	5%	52%	2%	16	?	2	nt
O=C(Cc1c(F)cccc1Cl)OCN1C(=O)c2ccccc2C1=O	9%	80%	2.2µM*	-8	2%	-1	-6
CCCC(C)C(=O)Nc1nc(C)c(-c2csc(Nc3ccc(Cl)cc3)n2)s1 (stereo not drawn)	-4%	?	4.5µM*	7	?	1	-10
CN(c1ccccc1)S(=O)(=O)c1ccc2[nH]c(=O)oc2c1	1%	9%	?	12	2%	-4	9
O=C(NCCCn1ccnc1)c1cccc(S(=O)(=O)NCc2ccccc2)c1	-1%	50%	nt	-8	8%	4	nt
O=C(Nc1nnc(C2CC2)s1)c1ccncc1	-1%	35%	4%	15	25%	14	nt
COc1cccc(CN(C(=O)CN2C(=O)c3ccccc3S2(=O)=O)C(C(=O)NCC2CCCO2)c2ccco2)c1 (stereo not drawn)	13%	5%	?	-11	2%	-8	-27
CCCNC(=O)CCn1nc(-c2ccc(C)cc2)c2ccccc2c1=O	0%	-8%	-5%	7	-16%[0.00184 µM]	-1	nt
CCCC12C(=O)C(C)(C(c3ccccc3)=C1c1ccccc1)C1C(=O)N(c3ccc(C)cc3)C(=O)C12 (stereo not drawn)	9%	3.3µM*	10µM*	17	2.6µM*	-1	-26	Flu PR8 replic=6.5*
CN(C)S(=O)(=O)c1cccc(C(=O)OCC(=O)c2ccc3c(c2)NC(=O)CO3)c1	2%	7%	?	-10	23%	1	-10
CSc1ccc(S(=O)(=O)NC2CC2)cc1	-11%	?	2%	-2	20%	-3	nt
CCOC(=O)N1CCC(c2nc(C)sc2C(=O)O)CC1	11%	-10%	?	18	89%	-4	-3
CCOC(=O)N1CCN(C(=O)c2ccc3c(=O)n(Cc4ccc(Cl)cc4)c(=S)[nH]c3c2)CC1	4%	57%	20%	10	1%	-2	nt
CCOC(=O)N1CCC(NC(=O)c2ccc3c(c2)sc2nc(-c4ccccc4)cn23)CC1	-8%	-20%	?	69*	1.3µM*	39*	-12	Flu PR8 replic=7.5*
Cc1c(C)c2ccc(O[C@@H]3O[C@H](CO)[C@H](O)[C@H](O)[C@H]3O)c(C)c2oc1=O	-2%	15%	1%	6	17%	6	nt
Cc1ccc2c(c1)C(c1ccccc1)N(C(=O)C(C)C)CC(=O)N2 (stereo not drawn)	8%	?	?	-7	-12%	-1	29
